Here are results for 39 compounds from PubChem BioAssay (NCATS).

Results filed as inconclusive are left out. The source made the active and inactive calls. Calls follow the shape of the dose curve; as a rule, active = well fitted inhibition curve with a large enough effect; inconclusive = small, poorly fitted or top-dose-only effect; inactive = no such curve, though single readings can be large or run the other way.
% is scaled to controls: 0 for no effect and ±100 for the full control effect.

This test relates to Zika virus NS2B-NS3 protease (unlinked complex). As to the kind of experiment: Primary screen GU Rhodamine qHTS for Zika virus inhibitors: Unlinked NS2B-NS3 protease assay (AID 1347159). Also: nearly all actives have a fitted effect of over 60% in size. The conditions noted are these: Recombinant ZIKV NS2B-NS3 protease, Rhodamine110 substrate fluorescence; series mostly up to 107 µM; activity change, negative = inhibition: at the top concentration. Summed up:
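A qHTS format was used, with compound concentrations ranging up to 114 microM. Each compound was preincubated with 25 nM NS2B-NS3 protease, and the substrate was then added at 1.5 microM. Curves were fitted with a 4-parameter Hill model.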
For orientation: qHTS replaces the single test concentration by a dilution series.
As for `C=CCC1=C[C@]2(OC)[C@H](C)[C@@H](c3ccc(OC)c(OC)c3)O[C@]2(OC)CC1=O`, the “activity change, negative = inhibition” value is 49.4% (inactive).

On to `CC(=O)O[C@@]1(C)[C@@H]2CC(=C(C)C)C(=O)C[C@@]2(C)CC[C@H]1OC(=O)C1(C)OC1C` (some centres undefined), for which the “activity change, negative = inhibition” value was 24.2% (inactive).

On to `C[C@@H]1O[C@@H](O[C@H]2[C@H](OC(=O)[C@]34CCC(C)(C)C[C@H]3C3=CCC5[C@@]6(C)C[C@@H](O)[C@@H](O[C@@H]7O[C@H](CO)[C@@H](O)[C@H](O)[C@H]7O)[C@@](C)(CO)C6[C@H](O)C[C@@]5(C)[C@]3(C)CC4)OC[C@H](O)[C@@H]2O)[C@H](O)[C@H](O[C@@H]2OC[C@](O)(CO)[C@H]2O)[C@H]1O[C@@H]1OC[C@@H](O)[C@H](O[C@H]2O[C@H](C)[C@@H](O)[C@H](O)[C@@H]2O)[C@H]1O` (some centres undefined), for which the activity change, negative = inhibition was 9.3% [at 19.1 µM] (inactive).

In the case of `CC1(C)CC[C@]2(C(=O)O[C@@H]3O[C@H](CO)[C@@H](O)[C@H](O)[C@H]3O)CC[C@]3(C)C(=CCC4[C@@]5(C)C[C@@H](O)[C@H](O)[C@@](C)(CO)C5[C@H](O)C[C@]43C)C2C1` (some centres undefined), the “activity change, negative = inhibition” value is 55.3% [at 32.5 µM] (inactive).

For the compound `O=C(/C=C/c1ccc(O)cc1)OC[C@H]1O[C@H](O[C@@]2(CO)O[C@@H](CO)[C@H](O)[C@H]2O)[C@H](O)[C@@H](O)[C@@H]1O`, the “activity change, negative = inhibition” value is -7.05% [at 57.1 µM] (inactive).

For `C=C(C)[C@@]1(O)C[C@@]2(C)C(=CC1=O)CC[C@@H](O)[C@@H]2C`, the “activity change, negative = inhibition” value was 6.93% (inactive).

In the case of `CC1=C2C(=O)C=C(CO[C@@H]3O[C@H](CO)[C@@H](O)[C@H](O)[C@H]3O)[C@@H]2[C@H]2OC(=O)[C@H](C)[C@@H]2[C@@H](O)C1`, the “activity change, negative = inhibition” value is 10.9% [at 57.1 µM] (inactive).

`Cc1cn(-c2cc(NC(=O)c3ccc(C)c(Nc4nccc(-c5cnccn5)n4)c3)cc(C(F)(F)F)c2)cn1`: the “activity change, negative = inhibition” value is -17.4% (inactive).

With `NCCCCN(Cc1nc2ccccc2[nH]1)[C@H]1CCCc2cccnc21`, the “activity change, negative = inhibition” value was 39.3% [at 57.1 µM] (inactive).

As for `CC1(C)CC[C@]2(C(=O)O[C@@H]3O[C@H](CO)[C@@H](O)[C@H](O)[C@H]3O)CC[C@]3(C)C(=CCC4[C@@]5(C)CC[C@H](O[C@H]6O[C@H](CO)[C@@H](O)[C@H](O[C@@H]7O[C@H](CO)[C@@H](O)[C@H](O)[C@H]7O)[C@H]6O)C(C)(C)C5CC[C@]43C)[C@@H]2C1` (some centres undefined), the “activity change, negative = inhibition” value is 4.5% [at 32.5 µM] (inactive).

`CCC/C=C1\OC(=O)C2=C1CCC(O)C2O` (centres undefined): the “activity change, negative = inhibition” value was 2.41% (inactive).

`CCCCOc1nc(N)c2c(n1)N(Cc1cccc(CN3CCCC3)c1)CC(=O)N2`: the “activity change, negative = inhibition” value was -7.04% (inactive).

As to `COC1OC(OC)C(O)(CCC2(C)C(C)CCC3(C)C2CC(O)C(O)C32CO2)C1O` (centres undefined), the “activity change, negative = inhibition” value was 4.44% [at 57.1 µM] (inactive).

As to `COc1ccc(/C=C/C(N)=O)cc1OC`, the “activity change, negative = inhibition” value is -9.51% (inactive).

`COc1cc2c(cc1OC)N1C(=O)C[C@@]34C=CC[N@+]5([O-])CC[C@H]2[C@H](CC3)[C@@]145`: the “activity change, negative = inhibition” value was -21.5% (inactive).

For the compound `Cc1ccccc1N1CCN(S(=O)(=O)C[C@]23CC[C@H](C[C@@H]2NC(=O)[C@@H](N)CCS(C)(=O)=O)C3(C)C)CC1`, the “activity change, negative = inhibition” value was 14.7% (inactive).

For the compound `C=CC(C)(O)CC/C=C(\C)C(=O)O[C@@H]1[C@@H](O)[C@H](OC(C)(C=C)CC/C=C(\C)C(=O)O)O[C@H](CO)[C@H]1OC(=O)/C(C)=C/CCC(C)(O)C=C` (some centres undefined), the “activity change, negative = inhibition” value is 14.5% [at 32.5 µM] (inactive).

Take `COC1OC(=O)C2=C1C1(C)CCCC(C)(C)C1CC2O` (centres undefined): the “activity change, negative = inhibition” value is -28.8% (inactive).

Turning to `Cc1ncc(Cl)cc1NCc1ccc(C(=O)NC(CC2CCCC2)C(=O)NC2CC2)s1` (centres undefined), the “activity change, negative = inhibition” value is 20.3% (inactive).

Consider `COC(=O)C1=COC(O[C@@H]2O[C@H](CO)[C@@H](O)[C@H](O)[C@H]2O)[C@@H]2[C@@](C)(O)[C@@H](OC(=O)/C=C/c3ccccc3)C[C@]12O` (some centres undefined), for which the “activity change, negative = inhibition” value was -21.2% [at 57.1 µM] (inactive).

Turning to `C=CC(C)(C)C12Nc3c(ccc4c3OC(C)(C)C=C4)C1(O)CC1C(=O)N3CCCC3C(=O)N12` (centres undefined), the “activity change, negative = inhibition” value was -1.36% [at 57.1 µM] (inactive).

For the compound `CCCCS(=O)(=O)NC(Cc1ccc(OCCCCC2CCNCC2)cc1)C(=O)O` (centres undefined), the “activity change, negative = inhibition” value is 1.45% (inactive).

As for `O=C(O[C@H]1[C@H](Oc2ccc(O)cc2CO)O[C@H](CO)[C@@H](O)[C@@H]1O)c1ccccc1`, the “activity change, negative = inhibition” value was 11.7% [at 57.1 µM] (inactive).

As to `Cc1nc2cc(-c3cc(F)cc(C#N)c3)ccc2s1`, the “activity change, negative = inhibition” value is -1.2% (inactive).

For the compound `CC(C)=CCC/C(C)=C/CO[C@@H]1O[C@H](CO[C@@H]2O[C@@H](CO)[C@H](O)[C@H]2O)[C@@H](O)[C@H](O)[C@H]1O`, the “activity change, negative = inhibition” value was 0.0353% [at 57.1 µM] (inactive).

Take H-DPPDPDRFYGMM-NH2: the “activity change, negative = inhibition” value is 8.6% [at 32.5 µM] (inactive).

Consider `C=C1CCC2[C@](C)(CO)CCC[C@@]2(C)[C@@H]1CCC1=CCOC1=O` (some centres undefined), for which the “activity change, negative = inhibition” value was -17.8% (inactive).

Regarding `O=C(O)Cc1cn([C@@H]2O[C@H](CO)[C@@H](O)[C@H](O)[C@H]2O[C@@H]2O[C@H](CO)[C@@H](O)[C@H](O)[C@H]2O)c2ccccc12`, the “activity change, negative = inhibition” value was 5.75% [at 57.1 µM] (inactive).

Take `NC(=O)[C@@H]1CC[C@H](c2ccc(OCc3ccccc3F)cc2)N1`: the “activity change, negative = inhibition” value was 28.5% (inactive).

`Cc1c(O)cc2c(c1O)COC1(O)CCCOC21` (centres undefined): the “activity change, negative = inhibition” value is 3.28% (inactive).

Turning to `O=C(c1c2ccccc2cc2ccccc12)N1CCC(N2CCC[C@@H](C(=O)N3CCOCC3)C2)CC1`, the “activity change, negative = inhibition” value was -0.16% (inactive).

In the case of `CN(C)c1ccc(C2O[C@@H](c3ccccc3)C[C@H](c3ccccc3)O2)cc1` (some centres undefined), the “activity change, negative = inhibition” value is -0.663% (inactive).

In the case of `CC(=O)OCC1OC(OC2COC(OC3COC(OC4C(OC5C(CO)OC(OC6CCC7(C)C(CCC8(C)C7CC=C7C9CC(C)(C)CCC9(C(=O)OC9OC(CO)C(O)C(O)C9OC9OCC(OC%10OCC(O)(CO)C%10O)C(O)C9O)C(O)CC78C)C6(C)C)C(O)C5O)OCC(O)C4O)C(O)C3O)C(O)C2O)C(OC(=O)/C=C/c2ccccc2)C(O)C1OC(C)=O` (centres undefined), the activity change, negative = inhibition was 8.67% [at 19.1 µM] (inactive).

For the compound `COC(=O)C1=COC(OC2OC(CO)C(O)C(O)C2O)C2C(C)CC(=O)C12O` (centres undefined), the “activity change, negative = inhibition” value is 18.1% [at 57.1 µM] (inactive).

Take `CC1(C)CC[C@]2(C(=O)OC3OC(CO)C(O)C(O)C3O)CC[C@]3(C)C(=CCC4[C@@]5(C)C[C@@H](O)[C@H](OC6OC(C(=O)O)C(O)C(O)C6O)C(C)(C)C5CC[C@]43C)[C@@H]2C1` (some centres undefined): the “activity change, negative = inhibition” value is 2.43% [at 32.5 µM] (inactive).

Regarding `Cc1cccc(-c2nn3c(c2-c2ccnc4ccc(C(N)=O)cc24)CCC3)n1`, the “activity change, negative = inhibition” value was 0.0016% (inactive).

For the compound `OC[C@H]1O[C@@H](Oc2cc(O)cc(-c3cc4ccc(O[C@@H]5O[C@H](CO)[C@@H](O)[C@H](O)[C@H]5O)cc4o3)c2)[C@H](O)[C@@H](O)[C@@H]1O`, the “activity change, negative = inhibition” value is -31.2% [at 57.1 µM] (inactive).

For the compound `CC(=O)/C=C/[C@H]1[C@](C)(O)[C@@H](O)[C@H](O)C2C(C)(C)CCC[C@@]21C` (some centres undefined), the “activity change, negative = inhibition” value was 2.18% (inactive).

On to `N#Cc1ccc(C2CCCc3cncn32)cc1` (centres undefined), for which the “activity change, negative = inhibition” value was -18% [at 57.1 µM] (inactive).
